tested on: Scedosporium aurantiacum CBS 136046; assay: growth inhibition relative to DMSO control (OD600); higher = more antifungal activity, active = 80 or more; extreme values may be limits of the assay; conditions: 5 µM; 72 h; 37 °C
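Further: conidia screened in RPMI 1640 medium under 5% CO2, growth read by spectrophotometer, medium with 0.5% DMSO serving as the untreated reference.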

Structure (SMILES) | growth inhibition
Cn1cncc1[C@@](N)(c1ccc(Cl)cc1)c1ccc2c(c1)c(-c1cccc(Cl)c1)cc(=O)n2C | 11.3% (inactive)
CCOc1ccc(/C=N/NC(=O)C2CC2c2ccc(C(C)(C)C)cc2)cc1OCC (stereo not drawn) | 18.4% (inactive)
O=C(c1ccc(F)cc1)N1CCN2C(=O)c3ccccc3C12c1ccccc1 (stereo not drawn) | 12.5% (inactive)
O=[N+]([O-])c1cn(Cc2nc(O)nc(O)c2Br)cn1 | 20.5% (inactive)
Nc1ccc(-c2nc3cc(C(F)(F)F)ccc3n2C23CC4CC(CC(C4)C2)C3)cc1 | 27.1% (inactive)
Nc1nc2c(ncn2COCCO)c(=O)[nH]1 | 11.1% (inactive)
CC[C@H]1OC(=O)[C@H](C)[C@@H](O[C@H]2C[C@@](C)(OC)[C@@H](O)[C@H](C)O2)[C@H](C)[C@@H](O[C@@H]2O[C@H](C)C[C@H](N(C)C)[C@H]2O)[C@](C)(O)C[C@@H](C)C(=O)[C@H](C)[C@@H](O)[C@]1(C)O | 0.273% (inactive)
CCOC(=O)N[C@@H]1CC[C@@H]2[C@@H](C1)C[C@H]1C(=O)O[C@H](C)[C@H]1[C@H]2/C=C/c1ccc(-c2cccc(F)c2)cn1 | 44.3% (inactive)
CCN(CC)S(=O)(=O)c1ccc(Cl)c(C(=O)Nc2sc3c(c2C#N)CCCC3)c1 | 25.7% (inactive)
CC(Cc1ccccc1)C(=O)Nc1ccc(Cl)cc1C(=O)O (stereo not drawn) | 0% (inactive)
CC(=O)N1c2ccccc2NC2=C(C(=O)CC(C)(C)C2)C1c1ccc(OCc2ccccc2)cc1 (stereo not drawn) | 15.4% (inactive)
Nc1nc(Nc2ccc3nc(-c4ccc(F)cc4)cc(N)c3c2)cc(-c2ccccc2)n1 | 17.1% (inactive)
O=C(O)CSc1cc(NS(=O)(=O)c2cccc3cccnc23)c2ccccc2c1O | 20.8% (inactive)
CCCCOC(=O)Nc1cc2nc(C3CCCCC3)[nH]c2cc1N(CC)CC | 39.7% (inactive)
NCC(=O)Nc1ccc(-n2nc(C(F)(F)F)cc2-c2ccc3c(ccc4ccccc43)c2)cc1 | 25.5% (inactive)
Nc1cnn(C2OC(CO)C(O)C2O)c(=O)n1 (stereo not drawn) | 8.41% (inactive)
CC#C[C@]1(O)CC[C@H]2[C@@H]3CCC4=CC(=O)CCC4=C3[C@@H](c3ccc(N(C)C)cc3)C[C@@]21C | 11.4% (inactive)
Fc1ccc(-n2cc(Cn3c(-c4cccc(F)c4)nc4ccccc43)nn2)cc1 | 17.9% (inactive)
COc1ccc2c(c1)cc(CNC(=O)c1cc3ccccc3o1)n2CC(=O)O | 17.7% (inactive)

Structure (SMILES) | growth inhibition
O=[N+]([O-])c1ccc2c(CCc3c[nH]c4ccccc34)c[nH]c2c1 | 48.7% (inactive)
OCCC#Cc1nc(-c2ccc(F)cc2)c(-c2ccncc2)n1CCCc1ccccc1 | 13.8% (inactive)
NC(=O)c1ccccc1NC(=O)c1ccc(C(=O)Nc2ccccc2C(N)=O)cc1 | 11.5% (inactive)
NC(=O)c1nccn([C@@H]2O[C@H](CO)[C@@H](O)[C@H]2O)c1=O | 2% (inactive)
O=c1cc(NCCCN[C@@H]2CCOc3c(Br)cc(Br)cc32)[nH]c2ccsc12 | 17.3% (inactive)
c1cc(CN2CCCNCCNCCCNCC2)ccc1CN1CCCNCCNCCCNCC1 | 6.54% (inactive)
CC(C)(C)OC(=O)NCc1ccc(C(=O)N[C@H]2CCOC2=O)cc1 | 15.3% (inactive)
N#Cc1cc([N+](=O)[O-])ccc1Oc1ccccc1Cl | 20.3% (inactive)
COc1ccc(C(C)(C)C)cc1NC(=O)C(=O)c1ccc(OCCN2CCOCC2)c2ccccc12 | 9.3% (inactive)
CCOc1noc2cc(OCCC3CCN(c4ccc(C)nn4)CC3)ccc12 | 37.3% (inactive)
CC(C)(C)c1ccc(C(Cn2cccc(C(F)(F)F)c2=O)NC2Cc3ccccc3C2)cc1 (stereo not drawn) | 28.9% (inactive)
O=[N+]([O-])/C(Br)=C/c1ccc(Br)o1 | 0.879% (inactive)
CN(Cc1ccc(C(C)(C)C)cc1)Cc1cccc2ccccc12 | 37.7% (inactive)
Clc1cc2nc(C3CCNCC3)n(Cc3ccc(CNCCc4c[nH]cn4)cc3)c2cc1Cl | 16.1% (inactive)
O=C(Nc1[nH]c(=O)ncc1F)c1ccccc1 | 5.77% (inactive)
Nc1cc(N)c2nc(-c3ccccc3)c(Nc3ccc(F)cc3)nc2c1 | 0.18% (inactive)
CCC(C)(C)c1ccc(CC(C)CN2C[C@@H](C)O[C@@H](C)C2)cc1 (stereo partly drawn) | 84.7% (active)
CCc1ccc(C2CC(C(F)(F)F)n3ncc(C(=O)NCc4ccc(OC)cc4)c3N2)cc1 (stereo not drawn) | 34.5% (inactive)
Cc1ccc(C)c(OCCCCCCN2C[C@H](O)[C@@H](O)[C@H](O)[C@H]2CO)c1 | 15.9% (inactive)

Source: the supplement of paper PMC9897528
